Measured values as given in the supplement of paper PMC11732987, “Enantioselective OTUD7B fragment discovery through chemoproteomics screening and high-throughput optimisation” (Communications Chemistry, 2025).
A number with no mark means an inactive call.

What was measured:
Assay in all cases: log2 ratio of Biotin-Ahx-Ub-VS probe labelling (fragment/DMSO); higher = less target engagement (more negative = stronger competition), active = hit call of the paper (q ≤ 0.05, log2 ratio ≤ -1)
Details in all cases: compound concentration: 200 uM; treatment time: 3 h
USP19 = target: T1, USP19 (UniProt O94966)
T1 sequence (whole entry): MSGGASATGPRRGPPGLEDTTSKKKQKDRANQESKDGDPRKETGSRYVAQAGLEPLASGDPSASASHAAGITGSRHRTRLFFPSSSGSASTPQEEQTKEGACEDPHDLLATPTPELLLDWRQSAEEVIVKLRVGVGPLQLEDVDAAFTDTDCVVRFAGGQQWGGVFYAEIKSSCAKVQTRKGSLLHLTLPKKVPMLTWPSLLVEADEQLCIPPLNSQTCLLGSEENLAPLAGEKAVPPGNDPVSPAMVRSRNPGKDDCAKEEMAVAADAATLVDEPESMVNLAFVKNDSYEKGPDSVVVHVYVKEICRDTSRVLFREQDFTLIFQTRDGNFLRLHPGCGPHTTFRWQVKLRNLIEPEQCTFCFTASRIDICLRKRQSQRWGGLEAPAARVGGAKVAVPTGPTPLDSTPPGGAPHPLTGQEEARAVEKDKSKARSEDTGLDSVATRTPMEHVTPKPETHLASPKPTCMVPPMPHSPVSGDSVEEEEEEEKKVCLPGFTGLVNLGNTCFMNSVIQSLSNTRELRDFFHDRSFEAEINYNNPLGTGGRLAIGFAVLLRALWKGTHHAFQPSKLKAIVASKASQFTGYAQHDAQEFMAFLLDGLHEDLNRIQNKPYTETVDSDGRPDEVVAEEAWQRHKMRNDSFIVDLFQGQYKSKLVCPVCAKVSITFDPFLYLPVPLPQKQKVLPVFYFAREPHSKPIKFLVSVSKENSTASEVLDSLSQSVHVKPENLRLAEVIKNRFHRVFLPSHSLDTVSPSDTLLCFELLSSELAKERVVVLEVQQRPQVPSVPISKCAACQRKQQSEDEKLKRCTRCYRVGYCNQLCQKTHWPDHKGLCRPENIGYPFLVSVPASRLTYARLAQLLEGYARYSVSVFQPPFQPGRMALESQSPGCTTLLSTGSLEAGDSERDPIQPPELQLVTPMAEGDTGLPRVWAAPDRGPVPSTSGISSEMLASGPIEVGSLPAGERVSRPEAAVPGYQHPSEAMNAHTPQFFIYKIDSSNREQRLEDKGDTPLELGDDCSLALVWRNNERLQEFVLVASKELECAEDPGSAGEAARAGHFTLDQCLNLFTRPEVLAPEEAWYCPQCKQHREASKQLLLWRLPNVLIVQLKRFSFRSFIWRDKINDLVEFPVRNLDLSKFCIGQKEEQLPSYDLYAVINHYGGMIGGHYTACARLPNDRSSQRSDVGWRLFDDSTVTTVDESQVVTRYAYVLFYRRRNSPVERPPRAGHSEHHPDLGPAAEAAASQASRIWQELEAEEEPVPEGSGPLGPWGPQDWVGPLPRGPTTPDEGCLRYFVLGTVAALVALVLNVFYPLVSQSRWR
Method in brief: (§1)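 Average log2 ratios of fragment over vehicle were obtained by unpaired t-test from global-median-normalised Spectronaut label-free quantities. Proteins with ≥2 unique peptides were included. HEK293T lysate (495 µg per sample) was treated in triplicate with fragment at 200 µM or vehicle for 3 h, then with Biotin-Ahx-Ub-VS at 0.5 µM final for 1 h, and labelled DUBs were NeutrAvidin-enriched and run by diaPASEF LC-MS/MS.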

USP22 = target: T2, USP22 (UniProt Q9UPT9)
T2 sequence (whole entry): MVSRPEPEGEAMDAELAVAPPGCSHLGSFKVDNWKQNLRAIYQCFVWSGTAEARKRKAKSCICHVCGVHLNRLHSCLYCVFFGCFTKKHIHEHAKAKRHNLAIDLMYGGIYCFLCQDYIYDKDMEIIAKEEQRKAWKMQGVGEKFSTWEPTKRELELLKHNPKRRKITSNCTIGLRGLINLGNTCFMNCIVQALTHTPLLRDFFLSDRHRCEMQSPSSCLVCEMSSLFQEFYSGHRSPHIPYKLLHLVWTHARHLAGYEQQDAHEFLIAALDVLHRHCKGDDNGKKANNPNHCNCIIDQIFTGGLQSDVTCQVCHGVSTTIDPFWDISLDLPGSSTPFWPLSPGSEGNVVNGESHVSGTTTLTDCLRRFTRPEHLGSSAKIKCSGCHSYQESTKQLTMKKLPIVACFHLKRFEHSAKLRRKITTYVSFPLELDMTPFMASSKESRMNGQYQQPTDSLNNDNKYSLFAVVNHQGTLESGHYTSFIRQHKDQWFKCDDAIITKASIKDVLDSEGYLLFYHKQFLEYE
Method in brief: as §1

USP24 = USP24 (UniProt Q9UPU5)
USP24, sequence (Q9UPU5 whole entry): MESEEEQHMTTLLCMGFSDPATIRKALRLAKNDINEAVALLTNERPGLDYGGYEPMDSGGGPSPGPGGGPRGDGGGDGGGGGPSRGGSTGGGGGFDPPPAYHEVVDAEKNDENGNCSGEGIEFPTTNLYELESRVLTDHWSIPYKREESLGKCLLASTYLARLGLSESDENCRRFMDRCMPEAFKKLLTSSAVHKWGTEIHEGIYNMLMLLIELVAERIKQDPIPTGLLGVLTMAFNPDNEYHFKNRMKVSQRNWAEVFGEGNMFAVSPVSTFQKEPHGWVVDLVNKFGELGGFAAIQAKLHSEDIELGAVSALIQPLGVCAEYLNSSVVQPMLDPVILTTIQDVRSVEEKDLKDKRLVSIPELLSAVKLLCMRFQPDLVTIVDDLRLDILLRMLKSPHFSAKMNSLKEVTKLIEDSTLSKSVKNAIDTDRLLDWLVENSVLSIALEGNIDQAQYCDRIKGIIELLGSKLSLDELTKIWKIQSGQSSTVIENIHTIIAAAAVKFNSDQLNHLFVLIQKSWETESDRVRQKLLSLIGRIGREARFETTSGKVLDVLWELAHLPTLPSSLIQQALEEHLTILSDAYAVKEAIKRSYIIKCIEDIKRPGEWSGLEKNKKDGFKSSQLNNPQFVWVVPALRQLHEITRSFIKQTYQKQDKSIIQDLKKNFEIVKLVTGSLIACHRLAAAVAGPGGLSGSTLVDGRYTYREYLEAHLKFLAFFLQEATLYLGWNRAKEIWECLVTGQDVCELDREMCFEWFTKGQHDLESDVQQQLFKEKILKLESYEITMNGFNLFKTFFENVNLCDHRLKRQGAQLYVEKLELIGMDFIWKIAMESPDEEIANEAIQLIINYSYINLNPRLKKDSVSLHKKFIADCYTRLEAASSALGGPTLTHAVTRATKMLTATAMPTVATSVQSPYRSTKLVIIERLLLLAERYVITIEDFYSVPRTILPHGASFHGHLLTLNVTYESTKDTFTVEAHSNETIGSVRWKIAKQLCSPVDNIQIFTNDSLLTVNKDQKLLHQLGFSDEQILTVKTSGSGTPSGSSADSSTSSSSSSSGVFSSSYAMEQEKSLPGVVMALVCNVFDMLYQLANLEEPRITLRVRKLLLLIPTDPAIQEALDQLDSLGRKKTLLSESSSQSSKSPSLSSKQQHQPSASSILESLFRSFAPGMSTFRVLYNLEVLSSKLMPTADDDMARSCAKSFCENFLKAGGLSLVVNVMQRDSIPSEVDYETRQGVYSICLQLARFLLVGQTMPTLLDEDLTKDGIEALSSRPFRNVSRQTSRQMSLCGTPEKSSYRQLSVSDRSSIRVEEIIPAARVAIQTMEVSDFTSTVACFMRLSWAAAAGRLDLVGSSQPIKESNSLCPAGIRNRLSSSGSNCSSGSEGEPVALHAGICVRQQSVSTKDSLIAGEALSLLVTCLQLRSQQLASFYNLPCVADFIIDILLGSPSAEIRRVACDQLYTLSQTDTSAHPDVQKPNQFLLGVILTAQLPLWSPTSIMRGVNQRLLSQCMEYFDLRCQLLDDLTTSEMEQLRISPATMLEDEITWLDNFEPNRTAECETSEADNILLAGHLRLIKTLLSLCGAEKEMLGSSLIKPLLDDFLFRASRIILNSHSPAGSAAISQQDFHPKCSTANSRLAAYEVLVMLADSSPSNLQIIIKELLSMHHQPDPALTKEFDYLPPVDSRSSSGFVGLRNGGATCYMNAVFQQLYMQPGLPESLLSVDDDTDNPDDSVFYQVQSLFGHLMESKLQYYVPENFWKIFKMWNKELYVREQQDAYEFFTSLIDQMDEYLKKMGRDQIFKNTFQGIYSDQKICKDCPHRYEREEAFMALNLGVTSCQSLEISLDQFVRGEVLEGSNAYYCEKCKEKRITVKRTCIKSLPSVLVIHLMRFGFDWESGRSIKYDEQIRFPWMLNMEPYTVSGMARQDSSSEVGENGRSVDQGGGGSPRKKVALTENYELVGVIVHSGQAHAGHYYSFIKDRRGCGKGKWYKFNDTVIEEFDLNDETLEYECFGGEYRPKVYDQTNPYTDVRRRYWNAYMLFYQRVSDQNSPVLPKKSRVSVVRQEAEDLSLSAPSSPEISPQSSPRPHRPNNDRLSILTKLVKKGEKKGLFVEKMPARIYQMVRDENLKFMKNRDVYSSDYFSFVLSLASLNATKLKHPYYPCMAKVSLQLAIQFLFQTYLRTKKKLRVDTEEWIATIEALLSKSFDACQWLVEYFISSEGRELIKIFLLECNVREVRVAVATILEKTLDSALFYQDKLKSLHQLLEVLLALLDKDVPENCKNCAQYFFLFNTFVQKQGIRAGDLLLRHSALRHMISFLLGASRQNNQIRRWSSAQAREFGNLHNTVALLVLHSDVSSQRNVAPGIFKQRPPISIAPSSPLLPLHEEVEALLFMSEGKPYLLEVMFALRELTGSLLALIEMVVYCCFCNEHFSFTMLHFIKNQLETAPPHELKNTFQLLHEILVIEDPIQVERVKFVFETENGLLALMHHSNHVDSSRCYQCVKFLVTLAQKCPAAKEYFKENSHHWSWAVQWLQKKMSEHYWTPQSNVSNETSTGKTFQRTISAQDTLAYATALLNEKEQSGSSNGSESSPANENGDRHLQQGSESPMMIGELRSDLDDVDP
Method in brief: as §1

USP25 = target: T3, USP25 (UniProt Q9UHP3)
T3 sequence (whole entry): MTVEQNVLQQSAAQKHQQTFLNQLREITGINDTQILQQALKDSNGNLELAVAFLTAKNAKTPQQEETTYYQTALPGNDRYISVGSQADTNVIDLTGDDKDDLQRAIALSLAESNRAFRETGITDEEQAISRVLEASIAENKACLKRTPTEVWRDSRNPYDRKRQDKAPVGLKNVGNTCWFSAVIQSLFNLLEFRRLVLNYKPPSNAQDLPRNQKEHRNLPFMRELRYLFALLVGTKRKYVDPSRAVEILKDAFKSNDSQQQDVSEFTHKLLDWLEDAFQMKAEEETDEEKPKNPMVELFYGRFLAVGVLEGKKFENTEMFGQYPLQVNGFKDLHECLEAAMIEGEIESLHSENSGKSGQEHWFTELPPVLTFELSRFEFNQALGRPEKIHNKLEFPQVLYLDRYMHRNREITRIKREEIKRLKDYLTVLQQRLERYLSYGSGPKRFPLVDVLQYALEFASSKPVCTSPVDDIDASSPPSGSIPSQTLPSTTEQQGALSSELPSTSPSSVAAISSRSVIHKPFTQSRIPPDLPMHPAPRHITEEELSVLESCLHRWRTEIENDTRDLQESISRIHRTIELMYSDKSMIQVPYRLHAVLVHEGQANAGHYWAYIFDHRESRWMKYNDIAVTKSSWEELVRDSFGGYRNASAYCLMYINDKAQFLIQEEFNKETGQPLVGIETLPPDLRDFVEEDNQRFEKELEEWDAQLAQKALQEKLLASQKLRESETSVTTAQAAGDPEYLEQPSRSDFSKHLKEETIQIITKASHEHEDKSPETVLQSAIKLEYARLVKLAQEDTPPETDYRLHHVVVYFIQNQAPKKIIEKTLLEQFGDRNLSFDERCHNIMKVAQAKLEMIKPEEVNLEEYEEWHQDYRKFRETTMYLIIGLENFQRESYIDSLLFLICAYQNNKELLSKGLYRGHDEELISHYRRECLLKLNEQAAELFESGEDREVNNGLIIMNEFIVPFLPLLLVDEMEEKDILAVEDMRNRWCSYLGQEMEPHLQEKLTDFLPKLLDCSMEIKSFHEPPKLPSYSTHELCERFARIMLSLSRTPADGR
Method in brief: as §1

USP28 = target: T4, USP28 (UniProt Q96RU2)
T4 sequence (whole entry): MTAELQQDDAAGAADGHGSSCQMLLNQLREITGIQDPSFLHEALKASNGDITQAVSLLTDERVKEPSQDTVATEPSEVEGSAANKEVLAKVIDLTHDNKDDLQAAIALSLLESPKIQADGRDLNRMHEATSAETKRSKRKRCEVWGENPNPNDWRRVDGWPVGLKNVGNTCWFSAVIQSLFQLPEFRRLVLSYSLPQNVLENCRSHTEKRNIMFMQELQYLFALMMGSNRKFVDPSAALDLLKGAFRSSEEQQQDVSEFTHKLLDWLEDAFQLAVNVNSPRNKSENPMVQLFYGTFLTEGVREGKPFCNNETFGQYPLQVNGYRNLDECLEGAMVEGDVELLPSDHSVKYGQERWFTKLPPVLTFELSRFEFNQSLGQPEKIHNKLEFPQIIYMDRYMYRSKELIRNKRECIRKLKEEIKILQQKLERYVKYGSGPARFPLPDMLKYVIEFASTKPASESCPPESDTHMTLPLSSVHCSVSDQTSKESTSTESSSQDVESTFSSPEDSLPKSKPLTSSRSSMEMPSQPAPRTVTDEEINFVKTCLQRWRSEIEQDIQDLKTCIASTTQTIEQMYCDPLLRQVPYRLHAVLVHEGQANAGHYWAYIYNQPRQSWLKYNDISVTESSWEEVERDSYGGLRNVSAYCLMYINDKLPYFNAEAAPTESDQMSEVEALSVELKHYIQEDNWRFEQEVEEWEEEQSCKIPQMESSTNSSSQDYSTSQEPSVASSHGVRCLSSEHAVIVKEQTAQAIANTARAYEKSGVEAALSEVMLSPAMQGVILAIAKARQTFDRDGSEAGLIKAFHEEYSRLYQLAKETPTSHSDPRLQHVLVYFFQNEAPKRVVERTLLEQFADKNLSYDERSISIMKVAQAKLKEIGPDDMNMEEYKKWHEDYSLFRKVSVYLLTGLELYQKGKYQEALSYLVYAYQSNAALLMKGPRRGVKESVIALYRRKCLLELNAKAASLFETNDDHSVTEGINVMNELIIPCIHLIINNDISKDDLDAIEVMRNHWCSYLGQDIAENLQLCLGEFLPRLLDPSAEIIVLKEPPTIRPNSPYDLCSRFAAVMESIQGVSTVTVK
Method in brief: as §1

SMILES: COc1ccc(-c2csc(NC(=O)CCl)n2)cc1
- log2 ratio of Biotin-Ahx-Ub-VS probe labelling (USP19): -0.674
- log2 ratio of Biotin-Ahx-Ub-VS probe labelling (USP22): -0.229
- log2 ratio of Biotin-Ahx-Ub-VS probe labelling (USP24): -1.44 (active)
- log2 ratio of Biotin-Ahx-Ub-VS probe labelling (USP25): -0.591
- log2 ratio of Biotin-Ahx-Ub-VS probe labelling (USP28): -0.741
